TNAP inh pNP: inhibitors of human tissue-nonspecific alkaline phosphatase. 21,000 tested, under 10 active. AID 615. purified TNAP, pNPP hydrolysis, absorbance 405 nm. inhibition, % at 20 µM;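 also: 0% = DMSO only wells and 100% = 1 mM levamisole wells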
Target sequence (P05186 whole entry, looked up): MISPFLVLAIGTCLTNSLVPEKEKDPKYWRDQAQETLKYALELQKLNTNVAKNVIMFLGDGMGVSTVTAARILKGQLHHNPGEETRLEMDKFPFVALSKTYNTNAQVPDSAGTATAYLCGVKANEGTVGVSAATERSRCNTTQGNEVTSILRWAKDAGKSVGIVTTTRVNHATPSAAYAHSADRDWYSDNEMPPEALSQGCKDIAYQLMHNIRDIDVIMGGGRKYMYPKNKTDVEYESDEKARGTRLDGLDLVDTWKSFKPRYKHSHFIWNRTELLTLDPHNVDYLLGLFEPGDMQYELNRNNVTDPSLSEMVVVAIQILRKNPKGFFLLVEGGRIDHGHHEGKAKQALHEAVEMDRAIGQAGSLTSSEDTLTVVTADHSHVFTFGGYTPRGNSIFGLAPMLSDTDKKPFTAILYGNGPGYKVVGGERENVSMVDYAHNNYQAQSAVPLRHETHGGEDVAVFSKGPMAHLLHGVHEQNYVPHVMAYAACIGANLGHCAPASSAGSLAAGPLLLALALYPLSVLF
TNAP Pi inh: blocks human TNAP phosphate release. P05186. purified TNAP, pNPP, malachite green phosphate absorbance. inhibition, % at 20 µM. 21,000 tested, under 10 active. AID 614
* = called active by the depositor. A selection follows.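 The calls were made as follows: active = inhibition above 50% at the 20 µM single-dose screen; inactive = the rest.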

SMILES	TNAP inh pNP	TNAP Pi inh
O=C1CC(N2CCC(O)(c3ccc(Cl)cc3)CC2)C(=O)N1Cc1ccc(N2CCCC2=O)cc1 (stereo not drawn)	4.4	13.5
Cn1c(=O)c2c(ncn2CC(=O)N2CCN(c3ccc(F)cc3)CC2)n(C)c1=O	2.3	6.7
O=C(c1ccc(=O)oc1)N1CCCc2ccccc21	5.1	2.4
COc1ccccc1NS(=O)(=O)c1cc(Cl)ccc1OC	7.1	-18.9
CCOC(=O)C1CCCN(C(=O)CSc2nccn2C)C1 (stereo not drawn)	6.4	2.5
CC(=O)c1c(C)[nH]c(C(=O)OCC(=O)Nc2cc(C(F)(F)F)ccc2N2CCOCC2)c1C	-11.1	-7.1
CCn1c(SCc2nc(-c3ccc(OC)c(OC)c3)no2)nnc1-c1cccs1	0.7	19.2
COc1ccc(-c2c3c(=O)n(C)c(=O)n(C)c3cn2-c2cc(OC)ccc2OC)cc1	4.7	7.9
COc1cc2c(cc1NC(=O)CN(C)Cc1nc3ccccc3c(=O)[nH]1)oc1ccccc12	5.0	13.4
COc1ccc(-c2c3c(=O)n(C)c(=O)n(C)c3cn2C2CCCCC2)cc1	6.4	6.8
O=C(Cn1nc(C(F)(F)F)c2c1CCC2)N1CCN(c2ccccc2)CC1	-3.1	-0.2
CCOC(=O)C(O)(CCC(O)(C(=O)OCC)C(=O)OCC)C(=O)OCC	-3.0	3.8
CCOC(=O)/C(C#N)=C(\N)C(C)C(=O)Nc1ccccn1 (stereo not drawn)	-5.5	8.7
Cc1ccc(Nc2nc(N)nc(CSc3nnc(-c4ccncc4)o3)n2)cc1	3.9	7.2
Cc1cc(C(F)(F)F)nn1CCCNC(=O)c1cnccn1	0.0	0.0
Cc1cc(NS(=O)(=O)Cc2ccccc2)no1	-1.3	4.2
O=C(CSc1ncn[nH]1)NCCCc1ccccc1	0.0	0.0
COc1ccc(NC(=O)CSc2nc(-c3ccncc3)nn2CC(=O)N2CCCC2)cc1	5.1	-16.0
Clc1ccc(COc2ccccn2)c(Cl)c1	1.4	5.6
Cc1cccc2cc(COC(=O)c3ccccn3)c(=O)[nH]c12	2.8	6.7
O=C(CN(Cc1ccccc1F)C(=O)Cn1nnc(-c2cccs2)n1)NCC1CCCO1 (stereo not drawn)	-0.7	6.5
COc1ccc(N=c2oc3c(OC)cccc3cc2C(=O)NCc2ccco2)c(OC)c1	8.2	2.2
Cc1ccc(-n2c(CSc3nc(C)cc(C)n3)nnc2SCC(=O)NCc2ccco2)cc1	7.2	-3.0
CCCc1cc(NCCN2CCOCC2)n2c(nc3ccccc32)c1C#N	-0.9	2.6
CCN(Cc1ccncc1)S(=O)(=O)c1ccc(C(C)=O)cc1	0.0	0.0
SMILES	TNAP inh pNP	TNAP Pi inh
Cc1ccc(S(=O)(=O)/N=C(\CN2CCCCC2)N2CCOCC2)cc1	4.0	7.9
Cc1nn(-c2ccccc2)c(Cl)c1C(=O)Nc1nnc(C2CCCC2)s1	3.0	6.4
CCc1ccc(-c2cn(-c3nc(C)cc(C)n3)c(=N)o2)cc1	8.2	14.2
CCn1c(CNc2ccc(F)cc2)nnc1SCC(=O)Nc1ccc(OC)cc1OC	6.1	8.4
N/C(=N\S(=O)(=O)c1ccc(Cl)s1)c1ccccc1	5.5	9.7
O=C(CN(C(=O)CNC(=O)c1ccco1)c1ccc(Cl)c(Cl)c1)NC1CCCCC1	5.8	10.1
CCN(CC)C(=O)C1CCN(Cc2ccc(Br)cc2)CC1	4.1	-6.9
COc1ccc(S(=O)(=O)Nc2cccc(NC(C)=O)c2)cc1	0.0	0.0
Cc1ccc2cc(C#N)c(NCCNC(=O)C3CC3)nc2c1C	1.0	2.7
CCOC(=O)c1c(C)[nH]c(NC(=O)N2CCOCC2)c1C	3.8	8.5
COC(=O)c1cc(OC)c(OC)cc1NC(=O)Cn1nnc(-c2ccccc2Cl)n1	0.7	10.6
O=C(COc1ccccc1)Nn1cnc2ccccc21	4.3	19.2
CCC(C(=O)Nc1nnc(-c2ccco2)s1)c1ccccc1 (stereo not drawn)	5.2	0.1
CSC1=Nc2sc3c(c2C2=NCCN12)CC(C)(C)OC3	5.8	12.3
CCn1nnc(-c2ccccc2NC(=O)C(F)(F)F)n1	4.4	6.6
CCOc1cc(S(=O)(=O)N2CCN(Cc3ccccc3)CC2)ccc1Br	-1.9	0.5
CC1=C(C#N)c2nc(N)c(C#N)c(C)c2/C1=C\c1ccccc1	-1.4	9.6
CC1CN(C2CCN(C(=O)c3ccccc3Cl)CC2)CC(C)O1 (stereo not drawn)	12.9	16.9
O=C(NCc1ccco1)c1cnn2c(C(F)(F)F)cc(-c3cccs3)nc12	1.8	8.4
COc1cc(OC)nc(NC(=O)CSc2nnc(-c3ccccc3)n2C2CCCCC2)n1	2.0	12.8
CC(=O)Oc1c(Cl)c(N2CCOCC2)c(OC(C)=O)c2ccccc12	-2.8	-13.0
CN1C(=S)SC(N(O)C(=O)NC2CCCCC2)C1(C)C (stereo not drawn)	-0.4	1.3
CC(C)C(c1nnnn1C(C)(C)C)N1CCN(c2cccc(Cl)c2)CC1 (stereo not drawn)	-8.5	-2.7
O=C1CN(C(=O)CCCc2c[nH]c3ccccc23)c2ccccc2N1	-3.6	10.5

Assay outcomes (PubChem)
